The whole screen tested about 350,000 compounds, of which about 31,000 (8.9%) were called active. Roughly 15% stayed inconclusive and do not appear here. Shown is part of a subset that was picked to be rich in actives. Where a call stands in place of a potency, no number is given. A number with no mark means an inactive call. The call rests on the fitted dose curve; in most records, active means well fitted inhibition curve with a large enough effect; inconclusive means small, poorly fitted or top-dose-only effect; inactive means no such curve, though single readings can be large or run the other way.
Potency means the concentration at half of the fitted maximal effect.

Histone-lysine N-methyltransferase EHMT2 (Homo sapiens), sequence (Q96KQ7 913-1193 limits assumed): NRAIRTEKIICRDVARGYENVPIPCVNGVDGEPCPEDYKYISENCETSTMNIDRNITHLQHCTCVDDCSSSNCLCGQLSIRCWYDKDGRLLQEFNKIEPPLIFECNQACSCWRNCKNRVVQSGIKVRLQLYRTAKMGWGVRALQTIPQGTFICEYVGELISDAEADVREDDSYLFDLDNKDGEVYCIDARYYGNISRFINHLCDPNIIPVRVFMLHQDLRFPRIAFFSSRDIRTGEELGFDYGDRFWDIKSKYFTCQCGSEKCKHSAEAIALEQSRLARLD

The assay concerns the target Histone-lysine N-methyltransferase EHMT2 (Homo sapiens) (UniProt Q96KQ7). The experiment in a line: qHTS Assay for Inhibitors of Histone Lysine Methyltransferase G9a. Further: nearly all actives have a fitted effect of over 75% in size. The note with it: G9a H3K9 monomethylation, AlphaScreen, 2 h; series mostly up to 59 µM. From the text:
Methylated lysines, on the N-terminal tails of histone proteins serve as epigenetic markers to recruit factors that can then modify local chromatin structure to lead to functional consequences. G9a and other members of the SUV39 family of the SET domain-containing superfamily of histone lysine methyltransferases (HMT) have been identified to specifically methylate Lys9 of histone H3 (H3K9). G9a catalyzes the mono- and di-methylation of H3K9 in mammalian euchromatic regions, where the resulting H3K9me2 is indicative of transcriptional repression. […] The inhibition of G9a will result in transcriptional activation and work synergistically with DNA methyltransferase and histone deacetylase inhibitors, to kill cancer cells. This qHTS assay for identification of G9a inhibitors is a chemiluminescence based AlphaScreen (PerkinElmer). Methylation of biotinylated-histone peptide is measured through specific antibody-based detection, in conjunction with streptavidin-coated donor and anti-IgG antibody-coated acceptor beads. The method is particularly well suited for detection of inhibitors acting by the desired histone peptide competitive mechanism and is applicable to testing other HMTs. Although AlphaScreen has significant advantages with its utility in a variety of epigenetic target assays, the primary screening data provided in this deposition should be used with caution due to the prevalence of screening artifacts. An AlphaScreen counterscreen is highly recommended to be run against any putative actives to eliminate non specific artifacts. Alternatively, one can use other AlphaScreen assays in PubChem to filter out promiscuous hits. Quinn et al. A chemiluminescence-based method for identification of histone lysine methyltransferase inhibitors. Mol Biosyst 6(5): 782-8. 2010. PMID: 20567762 [2] Baell,Holloway. New substructure filters for removal of pan assay interference compounds (PAINS) from screening libraries and for their exclusion in bioassays. J Med Chem. 53(7):2719-40. 2010. PMID: 20131845 NIH Molecular Libraries Probe Production Network [MLPCN] NIH Chemical Genomics Center [NCGC] Structural Genomics Consortium (SGC) NIH Grant: 5U54 MH084681-02
To each well of a 1,536w plate, 2ul of HMT enzyme (final 20nM) were added, using a nanoliter dispenser. The G9a- and GLP-inhibitor BIX-01294 (CID: 25150857) are used as an intraplate control, with a 16-point titration in duplicate. A Kalypsys pin-tool transferred 23nl of library compound solution in DMSO to each well. Following a 15 min incubation of enzyme with compounds at room temperature, 1ul mixture of b-H3K9 peptide substrate (final 500nM) and SAM cofactor (final 20uM) were added. Reactions were allowed to proceed at room temperature for 2 hours. Methylated b-H3K9 peptide product was detected with 0.5 ug/mL rabbit polyclonal anti-monomethyl histone H3K9 antibody (Abcam Inc., Cambridge, MA) and 20 ug/mL each streptavidin-coated donor and anti-rabbit IgG acceptor AlphaScreen beads. Antibody and beads were added in a 1ul dispense, for a final volume of 4ul, and plates were incubated, protected from the light, for 10 min at room temperature. Microplates were then read on an EnVision multilabel plate reader using the 1,536 plate HTS AlphaScreen aperture (excitation time 80 ms, measurement time 240 ms).
Background: Quantitative high-throughput screening tests each substance at several concentrations.
As to `CCCCNC(=O)N1CCCC(N(C)CCc2ccc(OC)c(OC)c2)C1` (centres undefined), the Potency result is “inactive”.

On to `CCCCN(C(=O)c1ccc(S(=O)(=O)N2CCOCC2)cc1)C1CCS(=O)(=O)C1` (centres undefined), for which the activity, negative = inhibition is 4.15% [at 0.501 µM].

Take `CCOc1cc(NC(=S)NCc2ccco2)c(OCC)cc1NC(=O)c1ccco1`: the Potency entry was “inactive”.

`CNC(=S)N/N=C/c1ccc(N2CCOCC2)s1`: the Potency was 28.2 µM (active).

Consider `CN(CC(=O)NC(=O)Nc1ccccc1F)Cc1ccccc1`, for which the activity, negative = inhibition was 2.2% [at 0.501 µM].

On to `O=C(Nc1ncc([N+](=O)[O-])s1)C1COc2ccccc2O1` (centres undefined), for which the activity, negative = inhibition is -2.98% [at 12.7 µM].

Take `CCN1CCN(C(=O)N(Cc2ccc(Cl)cc2)S(=O)(=O)c2ccc(C)cc2)CC1`: the activity, negative = inhibition was 19.8% [at 2.33 µM].

Turning to `COc1ccccc1N1CCN(C(=O)c2cc(=O)c3cc(C)cc(C)c3o2)CC1`, the activity, negative = inhibition was -10.5% [at 2.33 µM].

In the case of `CCN(CC)CC(=O)c1c[nH]c2ccc(OC)cc12`, the Potency result is “inactive”.

With `O=C(CSc1nc2ccc(Nc3nc(N4CCOCC4)nc(N4CCOCC4)n3)cc2s1)NCc1ccco1`, the Potency entry is “inactive”.

As for `COc1ccc(C2CC(=O)N(Cc3ccccc3C)c3c2c(C)nn3-c2nc(C)cc(C)n2)c(OC)c1` (centres undefined), the Potency entry was “inactive”.

As for `Cc1ccc(-c2cc(-c3coc4ccccc4c3=O)c3c(n2)-c2cc(Cl)ccc2OC3)cc1`, the Potency result was “inactive”.

On to `Cc1cc(Nc2cccc(C(F)(F)F)c2)nc2ccc(NC(=O)c3ccc(=O)[nH]c3)cc12`, for which the Potency result is “inactive”.

For the molecule `C=C1CCC(N(O)c2cc(C)on2)C(=C)CCC2C1CC2(C)C` (centres undefined), the activity, negative = inhibition was -0.801% [at 0.501 µM].

Turning to `CC1=CC(C)(C)Nc2ccc(OC(=O)C(Cc3ccccc3)N3C(=O)C4CCCCC4C3=O)cc21` (centres undefined), the Potency was 50.1 µM (active).

As for `COc1ccc(NC(=O)CSc2nnc(C3CC3)n2C)cc1S(=O)(=O)N1CCCCC1`, the Potency entry is “inactive”.

Consider `CC(C)C(C)NC(=O)COc1nc2ccccc2nc1N(C)C1CCCCC1` (centres undefined), for which the Potency result is “inactive”.

With `Cc1ccnc(NS(=O)(=O)c2ccc(NC(=O)c3oc4ccc(F)cc4c3C)cc2)n1`, the activity, negative = inhibition is 6.53% [at 0.501 µM].

For `Cc1ccc(C)c(N2CCN(C(=O)CN3C(=O)COc4ccc(S(=O)(=O)N5CCCCCC5)cc43)CC2)c1`, the Potency result is “inactive”.

As for `CCCNC(=O)C1CCC(Cn2c(=O)c3sccc3n(Cc3ccccc3F)c2=O)CC1` (centres undefined), the Potency result is “inactive”.

With `Cc1ccc(C)c(N2CCN(C(=O)Cc3c(C(=O)O)c(C)cn3C)CC2)c1`, the Potency entry was “inactive”.

In the case of `CCOc1ncccc1C(=O)NNC(=O)c1cccc(S(=O)(=O)Nc2ccccc2OC)c1`, the activity, negative = inhibition is -0.541% [at 102 µM].

With `CCc1ccc(-c2nc(SCC(=O)NC3CCCC3)n[nH]2)cc1`, the Potency entry is “inactive”.

For `CCN(CC)S(=O)(=O)c1ccc2c(c1)nc(CN(C)C(=O)Nc1ccc(Cl)cc1)n2C`, the activity, negative = inhibition is 1.45% [at 12.7 µM].

Regarding `COc1ccc(CCC(=O)NCc2ccc3c(c2)CCN3C(=O)c2ccc(F)cc2)cc1`, the Potency entry was “inactive”.

As for `C=CCc1c(C)nc2cc(-c3ccccc3)[nH]n2c1=O`, the Potency result was “inactive”.

With `O=c1o[nH]c(-c2ccccc2)c1N=Nc1c(F)cccc1Cl`, the Potency was 28.2 µM (active).

Turning to `CCOC(=O)c1cc2c(=O)n3ccccc3nc2n(CC2CCCO2)c1=NC(=O)c1ccc(C(C)(C)C)cc1` (centres undefined), the Potency result is “inactive”.

As to `CCN1C(=O)C(=O)N(CC(=O)Nc2cc(C)ccc2C)C1=O`, the activity, negative = inhibition is 1.01% [at 2.33 µM].

For `CCCC1(C(=O)OCC)NC(c2ccc(N(C)C)cc2)C2C(=O)N(c3ccc4c(c3)OCCO4)C(=O)C21` (centres undefined), the Potency is 8.91 µM (active).

As for `CC(=O)N(C1=C(Cl)C(=O)c2ccccc2C1=O)c1ccc(C(=O)O)cc1`, the Potency was 0.891 µM (active).

Take `Cc1ccc(-c2cc(=O)c3ccc(Cl)cc3[nH]2)cc1`: the Potency result was “inactive”.

Turning to `COc1ccc(S(=O)(=O)NCCc2c[nH]c3ccccc23)cc1OC`, the Potency entry was “inactive”.

On to `Cc1ccc(C2=CSC3=NS(=O)(=O)CCN23)cc1C`, for which the Potency result was “inactive”.

Take `COc1ccccc1CNC(=O)C(Cc1ccccc1)NS(=O)(=O)c1ccc2c(c1)oc(=O)n2C` (centres undefined): the Potency entry was “inactive”.

Consider `CCCCn1c(N)c(N(CC(C)C)C(=O)c2ccc(Br)o2)c(=O)[nH]c1=O`, for which the Potency entry was “inactive”.

For the molecule `CCN(CC)c1ccc(C2C(C(N)=O)=C(C)Nc3nc(SCc4ccccc4)nn32)cc1` (centres undefined), the Potency entry was “inactive”.

For the molecule `CN(Cc1ccccc1)C(=O)c1cn(C)c2ccc(S(=O)(=O)N3CCCCC3)cc2c1=O`, the Potency result is “inactive”.

In the case of `COc1ccc2nc(Nc3nc(-c4ccncc4)cs3)sc2c1`, the Potency entry was “inactive”.

For the molecule `Brc1ccccc1C1N=C(c2ccccc2)NO1` (centres undefined), the Potency is 50.1 µM (active).

As to `Cc1cc(-c2csc(N)n2)c(C)n1Cc1ccccc1`, the Potency is 28.2 µM (active).

`COc1cccc(C2/C(=C(/O)c3ccc(F)cc3)C(=O)C(=O)N2CCN(C)C)c1` (centres undefined): the Potency result was “inactive”.

As to `CCN(c1ccc(Cl)cc1)S(=O)(=O)c1nnc(NC(=O)c2ccco2)s1`, the Potency result is “inactive”.

For `CN(C)C(CNC(=O)c1cccc(S(=O)(=O)Nc2ccc(Br)cc2)c1)c1ccco1` (centres undefined), the Potency was 50.1 µM (active).

For the molecule `CCOc1cc(C(=S)N2CCOCC2)ccc1OS(=O)(=O)c1ccc(Br)cc1`, the activity, negative = inhibition was 24% [at 102 µM].

For the molecule `Cc1ccc(CNC(=O)CCc2c(C)nc3c(c(C)nn3-c3ccccc3)c2C)cc1`, the Potency entry was “inactive”.

In the case of `CCOc1cc(N2CCOCC2)c(OCC)cc1NC(=O)c1cc(C)nc2ccccc12`, the activity, negative = inhibition is -23.5% [at 102 µM].

For `COc1cccc(C2=CC(=O)C[C@H](c3ccc(OC)c(OC)c3)C2)c1`, the activity, negative = inhibition was -2.09% [at 2.33 µM].

Turning to `CCOC(=O)c1ccc(NC(=S)Nc2cc(C)cc(C)n2)cc1`, the Potency result is “inactive”.

On to `COc1ccccc1CCC(=O)NNC(=O)c1ccncc1`, for which the Potency result is “inactive”.

On to `COc1cccc(NCCC(=O)c2cccc([N+](=O)[O-])c2)c1`, for which the Potency was 35.5 µM (active).

Take `Cc1sc2nc(SCCO)n(-c3ccccc3)c(=O)c2c1C`: the activity, negative = inhibition was -15.9% [at 102 µM].

On to `CCN(CC)S(=O)(=O)c1cc(C(=O)Nc2ccccn2)ccc1C`, for which the activity, negative = inhibition was -27.2% [at 12.7 µM].

With `COCCCNC(=S)NC(=O)c1ccccc1`, the Potency result was “inactive”.

On to `COc1ccc(-c2onc(C)c2C)cc1S(=O)(=O)NCc1cccs1`, for which the Potency entry is “inactive”.

As for `Cc1c(C(=O)Nc2ccccn2)oc2ccc(Br)cc12`, the activity, negative = inhibition was 2.88% [at 102 µM].

Consider `CCCCn1c(N)c(N(CC(C)C)C(=O)C2CSC3(C)CCC(=O)N23)c(=O)[nH]c1=O` (centres undefined), for which the Potency is 50.1 µM (active).

Take `Brc1ccccc1CN1CCC(Cc2ccccc2)CC1`: the Potency was 44.7 µM (active).

`Cc1ccc(NC(=O)c2ccccn2)cc1S(=O)(=O)N1CCOCC1`: the activity, negative = inhibition is 3.07% [at 102 µM].
